ALDH1A1 inh = blocks purified human ALDH1A1 activity | 7.3% of 220,000 active | Potency, µM (series often up to 75.3 µM), for inactives: at the top dose activity, negative = inhibition, hits mostly inhibitors | P00352 | Purified ALDH1A1, NADH fluorescence, propionaldehyde substrate; active means well fitted inhibition curve with a large enough effect, not every such curve was filed as active; inconclusive means small, poorly fitted or top-dose-only effect, or another doubt; inactive means no such curve, though single readings can be large or run the other way;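 further: plate controls were no enzyme wells and a reference inhibitor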
Tau FP inhib = inhibitors of human tau fibril formation; P10636; K18 P301L tau heparin fibrillization, Alexa594 FP, 6 h; Potency, µM (titrated, usually from 57.7 µM), without a hit: top-dose activity, negative = inhibition, actives largely listed as inhibitors; 0.39% of 280,000 active; further: nearly all actives have a fitted effect of over 55% in size
Target sequence (P10636 561-689 P618L limits assumed): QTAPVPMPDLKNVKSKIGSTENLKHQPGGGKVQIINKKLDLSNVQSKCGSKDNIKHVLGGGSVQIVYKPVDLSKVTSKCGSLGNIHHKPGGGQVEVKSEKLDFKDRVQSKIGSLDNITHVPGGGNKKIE
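K18 P301L tau (15 uM unlabeled/0.24 uM Alexa 594-labeled, final) + compound + heparin 20 uM final; 100 mM NaOAc pH 7; 6 hr 37 C; ThT 30 uM final added, 1 hr RT; FP ex 555/em 632 nm.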
Tau fibril ThT = blocks human tau fibril formation measured by thioflavin T. P10636. recombinant tau K18 P301L, heparin-induced fibrillization, ThT fluorescence. Potency, µM (series often up to 57.4 µM), for inactives: at the top dose activity, negative = inhibition, hits mostly inhibitors. 2.1% of 270,000 active; further: nearly all actives have a fitted effect of over 55% in size
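Aggregation was driven by heparin (20 uM final) acting on recombinant tau […] bearing P301L in 100 mM sodium acetate pH 7; fibrils were detected with Thioflavin T.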
KDM4E inh = JMJD2E (human) inhibition; JMJD2E catalytic domain, FDH-coupled NADH fluorescence (FDH is formaldehyde dehydrogenase); AID 2147; Potency, µM (doses to about 57.1 µM), inactives show at the highest dose activity change, negative = inhibition, actives largely listed as inhibitors; 1.6% of 230,000 active; B2RXH2; active means well fitted inhibition curve with a large enough effect, not every such curve was filed as active; inconclusive means small, poorly fitted or top-dose-only effect, or another doubt; inactive means no such curve, though single readings can be large or run the other way;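 further: 0% = wells with enzyme and -100% = buffer wells without enzyme; nearly all actives have a fitted effect of over 50% in size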
Target sequence (B2RXH2 1-337 limits assumed): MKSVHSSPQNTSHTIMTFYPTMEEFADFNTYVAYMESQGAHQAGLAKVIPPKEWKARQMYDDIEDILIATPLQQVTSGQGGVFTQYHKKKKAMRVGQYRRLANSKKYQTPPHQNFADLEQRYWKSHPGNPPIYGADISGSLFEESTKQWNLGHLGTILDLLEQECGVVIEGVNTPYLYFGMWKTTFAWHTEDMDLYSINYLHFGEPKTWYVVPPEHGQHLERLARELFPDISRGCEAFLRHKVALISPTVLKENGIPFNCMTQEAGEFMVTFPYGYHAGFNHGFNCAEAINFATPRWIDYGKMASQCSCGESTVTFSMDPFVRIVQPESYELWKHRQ
HPGD inh = inhibitors of human 15-hydroxyprostaglandin dehydrogenase (HPGD); P15428; purified HPGD, NADH fluorescence kinetic, PGE2 substrate; Potency, µM, without a hit: at the top dose activity change, negative = inhibition, most hits filed as inhibitors; 4.3% of 150,000 active; AID 894; active means well fitted inhibition curve with a large enough effect, not every such curve was filed as active; inconclusive means small, poorly fitted or top-dose-only effect, or another doubt; inactive means no such curve, though single readings can be large or run the other way
Target sequence (P15428 whole entry, looked up): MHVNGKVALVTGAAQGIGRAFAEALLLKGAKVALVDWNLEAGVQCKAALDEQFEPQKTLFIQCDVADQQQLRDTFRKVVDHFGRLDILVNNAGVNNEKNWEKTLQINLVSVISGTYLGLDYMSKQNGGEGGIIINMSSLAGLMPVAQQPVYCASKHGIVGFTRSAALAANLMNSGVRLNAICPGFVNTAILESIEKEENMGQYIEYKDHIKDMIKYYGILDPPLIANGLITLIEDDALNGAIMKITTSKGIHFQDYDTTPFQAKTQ
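NADH formation kinetics: reaction with 30 uM PGE2 and 1 mM NAD+ (final), 20 nM enzyme, Tris-HCl pH 8 with Tween 20, after 15 min compound preincubation at room temperature. Fluorescence change, last versus first of five reads.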
Tau fluor counter = counter-screen for tau fibril formation inhibitors; tau K18 P301L (four-repeat tau fragment) Alexa594 fluorescence, heparin fibrillization; Potency, µM (titrated, usually from 57.7 µM), for the others: at the top dose activity change, negative = decrease; 0.93% of 280,000 active; AID 1463; further: nearly all actives have a fitted effect of over 55% in size
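Human K18 P301L tau (15 uM unlabeled plus 0.24 uM Alexa 594-labeled, final) in 100 mM sodium acetate pH 7 was mixed with compound and 20 uM heparin and incubated 6 hr at 37 C.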
The depositor's hits bear a star; ? = inconclusive; · = no result given; ! = not active in a repeat; [ ] = remark or other dose. A selection: hits, their analogues and other compounds. The true share with any hit is near 9.9%. Unless noted, the call rests on the fitted dose curve; in most records, active means well fitted curve in the direction sought with a large enough effect; inconclusive means small, poorly fitted or top-dose-only effect, or another doubt; inactive means no such curve, though single readings can be large; an effect the other way counts as inactive or inconclusive. Unless noted, on the % scale 0 is the no-effect control and ±100 the full control effect; potency means the concentration at half of the fitted maximal effect.

SMILES	ALDH1A1 inh	Tau FP inhib	Tau fibril ThT	KDM4E inh	HPGD inh	Tau fluor counter
O=C(Cn1c(=O)c(C(F)(F)F)nc2ccccc21)Nc1ccc(Br)cc1F	·	-3%	-4%	·	·	-17%
CS(=O)(=O)N(Cc1ccc(C(=O)NC2CCCC2)cc1)c1ccccc1	-9%	-3%	-4%	-4%	·	-5%
COc1ccc(C(C)=O)cc1COC(=O)c1cnc(C)cn1	-5%	9%	1%	7%	-8%	2%
Cc1cccc(C=Nc2ccc3c(c2)oc2ccccc23)c1O	10%	-1%	-3%	2%	?	-4%
COC(=O)c1nn(-c2ccc(OC)cc2)c(=O)cc1Sc1ccc(C)cc1	?	-8%	-18%	-16%	·	-15%
CC(C)N(Cc1cn[nH]c1-c1ccc(-c2ccccc2)cc1)Cc1nccn1C	7%	-1%	-4%	-22%	·	4%
NNC(=O)c1ccc(COCC(F)(F)F)cc1	?	5%	-14%	13%	·	-5%
CCc1ccc2oc(C(=O)Nc3nc(-c4ccccc4)ns3)c(C)c2c1	·	-12%	?	·	·	-18%
CCOC(=O)c1sc(NC(=O)CCN2C(=O)c3ccccc3C2=O)c(C(=O)OCC)c1C	?	-1%	-18%	-7%	-5%	-10%
O=C(c1ccccc1)c1c[nH]c(C(=O)NCc2cccnc2)c1	-1%	-6%	-1%	8%	?	0%
COC(=O)c1ccc(Sc2ccccc2NS(=O)(=O)c2ccc(NC(C)=O)cc2)nc1	11µM*	-14%	?	2%	-15%	-24%
CS(=O)(=O)c1ccc(Sc2nc3ccccc3[nH]2)c([N+](=O)[O-])c1	12%	4%	-12%	3%	-1%	-20%
Cc1cc(N2CCCCC2)nc2ccc(NC(=O)/C=C/c3ccccc3OC(C)C)cc12	·	13%	?	·	·	7.1µM*[quencher]
O=C(Nc1ccc2c(c1)OCO2)C1CCN(S(=O)(=O)Cc2ccccc2)CC1	-11%	14%	-16%	-5%	-8%	-3%
NC(=O)CSCc1nc2ccccc2s1	7.9µM*	0%	-13%	-10%	?	-9%
CCn1c2ccccc2c2nc3cc(S(=O)(=O)N4CCOCC4)ccc3nc21	1µM*	32µM*	25µM*	-14%	2µM*	-27%
COc1cc(NC(=O)COC(=O)CNS(=O)(=O)c2ccc(F)c(F)c2F)cc(OC)c1	-5%	-5%	0%	-11%	-19%	-15%
COc1ccc2c(Sc3ccc(Cl)cc3)c(C(=O)N3CCCCC3)[nH]c2c1	·	13%	?	·	·	-6%
O=C(Nc1cnn(Cc2ccc(Cl)cc2Cl)c1)c1cc(-c2cccs2)on1	?	-9%	-4%	-11%	?	-27%
O=C(N/N=C/c1ccc(N2CCOCC2)c([N+](=O)[O-])c1)c1ccc(F)cc1	5µM*	9%	11µM*	3%	-15%	-29%
N#Cc1c(NC(=O)c2ccc(Br)o2)n(-c2ccccc2)c2nc3ccccc3nc12	·	-14%	25µM*	?	·	-26%
CCN(CC)C(=O)CSc1nc(N)c2c3c(sc2n1)CC(C)CC3 (stereo not given)	-12%	4%	?	-3%	14µM*	-14%
O=C(O)C1C(=O)NCC1c1ccccc1 (stereo not given)	9%	-1%	3%	-1%	·	4%
CC/C(C)=N\N=C\c1c(O)n(CC)c2cc(C3=NNC(=O)CC3)ccc12	?	-9%	16µM*	?	32µM*	-23%
CCOc1cc(CNCc2ccccn2)ccc1OCC(=O)NC1CCCCC1	-12%	0%	-14%	12%	-3%	-3%
SMILES	ALDH1A1 inh	Tau FP inhib	Tau fibril ThT	KDM4E inh	HPGD inh	Tau fluor counter
CCC(Cn1nnc2ccccc2c1=O)NC(=O)Nc1cccc(Cl)c1 (stereo not given)	·	-4%	4%	·	·	-9%
CC1=Nc2nc(N3CCCCC3)c(C#N)c3c4c(nc(c23)N1)N(c1ccc(C(C)C)cc1)C(=O)C4	?	?	13µM*	?	?	-30%
COc1ccc(N2C(=O)[C@H]3[C@@H](C2=O)C2c4ccccc4C=NN2[C@H]3C(=O)C(C)(C)C)cc1 (stereo not given in full)	·	12%	·	-15%	·	-20%
Cc1ccc(C(=O)Nc2sc3c(c2C(=O)O)CCCCC3)o1	19µM*	3%	14%	-5%	14µM*	16%
CCn1c(C)c(C2=CCN(S(=O)(=O)c3ccc(C)cc3)CC2)c2ccccc21	?	11%	?	-1%	-25%	-30%
Cc1ccc(/C=C/c2onc(C)c2S(=O)(=O)N2CCC(C(=O)NCc3ccc(C)o3)CC2)cc1	·	?	10%	·	·	-3%
Cc1cc(Br)c(OCc2ccc(C(=O)N/N=C3\CC4CC=CC34)cc2)c(Br)c1 (stereo not given)	8.9µM*	8%	?	?	13µM*	-28%
COc1ccc(N2CCN(c3ccc(C(N)=O)cc3[N+](=O)[O-])CC2)cc1	-4%	1%	4.5µM*	-6%	·	?
CC1CC(CCC(=O)NC(=S)Nc2ccc(S(N)(=O)=O)cc2)C(=O)O1 (stereo not given)	3%	-2%	-2%	17%	·	2%
O=C(O)CNC(=S)N(Cc1ccccc1F)C1CCCCC1	?	3%	-6%	-8%	·	2%
Cc1ncoc1C(=O)Nc1ccc(Oc2ccccc2)cc1	-7%	-2%	-17%	-3%	-18%	-24%
COc1ccc(C2=NOC(C(=O)N3CCCCCC3)C2)cc1OC (stereo not given)	12%	2%	-11%	-4%	·	-23%
O=C(c1ccc(N2CCN(C3CC(=O)N(Cc4cccs4)C3=O)CC2)cc1)c1cccnc1 (stereo not given)	3.2µM*	8%	?	-4%	·	-13%
C=CCOC(=O)/C(=C\C=C\c1ccccc1)NC(=O)c1ccccc1	2%	7%	-1%	-7%	-14%	-3%
Cc1cccc(N2C(=O)C(Cl)=C(N3CCOCC3)C2=O)c1	?	25µM*	16µM*	-1%	·	?
CCn1nc(CC(=O)Nc2nnc(CC(=O)N3CCCCC3)s2)c2ccccc2c1=O	-7%	-6%	-8%	3%	22µM*	-7%
CSc1ccc(C2c3c(oc4cc(C)cc(C)c4c3=O)C(=O)N2CCO)cc1 (stereo not given)	·	7%	2%	·	·	4%
COc1ccc(NC(=O)c2ccc3c(c2)NC(=O)CS3)cc1S(=O)(=O)Nc1ccc(Br)cc1	10µM*	28µM*	1%	?	·	?
O=C(N/N=C/c1ccncc1)c1cccc(N/N=C/c2ccncc2)c1	-7%	3%	?	-1%	·	?
Cc1ccc(S(=O)(=O)/C(=C/Cl)NC(=O)c2ccccc2)cc1	7.9µM*	8%	8%	5%	-3%	13%
Cn1c(SCc2ccccc2F)nnc1-c1ccccn1	?	0%	6%	-9%	·	0%
COCCNC(=O)[C@H](C)[C@H]1C[C@]1(C)[C@H](NC(=O)OCc1ccccc1)c1ccccc1	28µM*!	-1%	0%	-8%	-24%	-6%
O=c1cc(CSc2ncn[nH]2)[nH]c2c(Cl)cccc12	·	4%	-1%	·	·	-1%
Cc1ccc(S(=O)(=O)Nc2cc(Cl)c3oc4c(c3c2)CCCC4)cc1	·	?	-7%	·	·	?
COc1ccc(CN2CC(=O)N(c3ccccc3C)C2=S)cc1OC	11%	?	-12%	0%	·	-17%
COc1cc(Cl)nn(-c2ccccc2)c1=O	-1%	2%	1%	0%	-12%	-3%
O=C(COC(=O)C1CCN(S(=O)(=O)c2cccc3cccnc23)CC1)c1ccc([N+](=O)[O-])cc1	6.3µM*	-1%	?	-4%	-6%	-28%
